According to PubChem BioAssay AID1851 (National Center for Advancing Translational Sciences (NCATS), 2009):
About 5,700 (36%) of roughly 16,000 compounds were called active. Roughly 24% stayed inconclusive and do not appear here. Calls follow the shape of the dose curve; as a rule, active = well fitted curve in the direction sought with a large enough effect; inconclusive = small, poorly fitted or top-dose-only effect, or effect the other way; inactive = no such curve, though single readings can be large or run the other way. The list shows a part of the results. Peptide text beside a SMILES is read from it. * marks the point of attachment. Cbz = O=C(OCc1ccccc1)*

Each molecule was assayed against Cytochrome P450 1A2 (Homo sapiens) (UniProt P05177) (assay: Cytochrome panel assay with activity outcomes). Conditions: recombinant CYP, pro-luciferin dealkylation, luminescence, p450-cyp1a2; series mostly up to 57.1 µM; activity, negative = inhibition: at the top concentration.
% is scaled to controls: 0 for no effect and ±100 for the full control effect.

Chain of Cytochrome P450 1A2 (Homo sapiens) (P05177 whole entry, looked up): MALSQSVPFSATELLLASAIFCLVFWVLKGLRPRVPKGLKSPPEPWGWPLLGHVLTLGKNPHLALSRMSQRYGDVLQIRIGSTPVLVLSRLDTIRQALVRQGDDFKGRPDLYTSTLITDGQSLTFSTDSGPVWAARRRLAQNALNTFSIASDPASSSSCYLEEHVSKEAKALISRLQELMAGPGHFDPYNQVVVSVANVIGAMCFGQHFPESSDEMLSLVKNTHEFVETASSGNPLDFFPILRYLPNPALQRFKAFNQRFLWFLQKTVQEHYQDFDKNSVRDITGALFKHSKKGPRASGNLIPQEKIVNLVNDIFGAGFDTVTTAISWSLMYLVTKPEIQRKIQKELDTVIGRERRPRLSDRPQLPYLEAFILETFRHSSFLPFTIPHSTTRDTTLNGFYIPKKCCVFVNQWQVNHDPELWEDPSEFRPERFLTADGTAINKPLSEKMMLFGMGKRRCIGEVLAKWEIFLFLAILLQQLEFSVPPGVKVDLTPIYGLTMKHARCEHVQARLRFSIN

activity, negative = inhibition, inactive:
CC(C)=CCC/C(C)=C/CO/N=C1/C[C@@H](O)[C@@H](O)[C@@H]2[C@@H]3C(=O)N(C4CCCCC4)C(=O)[C@H]3CC[C@H]12 -2.85% [at 11.4 µM]
COc1cccc([C@@H]2Oc3ccc(OC)cc3/C(=N/O[C@@H](C)CN3CCCc4nc(C)c(C)cc43)[C@@H]2O)c1 2.03% [at 11.4 µM]
O=C(O)C(Cc1cccs1)C(=O)O -2.09% [at 2.29 µM]
Cc1cc(C)n(-c2nc3c(c(=O)[nH]c(=O)n3C)n2CC(C)C)n1 -18.7%
CC(=O)c1cc(NC(=O)c2cccc(C(F)(F)F)c2)c(=O)oc1/C=C/N(C)C 3.96%
COc1ccc(N2CC(C(=O)Nc3cc(C)on3)CC2=O)cc1 (centres undefined) -2.16%
COC(=O)C1=C(C)N=C2SC(C)C(=O)N2C1/C=C/c1ccccc1 (centres undefined) -17.6%
Cc1ccc(-n2c(SCc3ccc([N+](=O)[O-])cc3)nc3ccccc3c2=O)cc1 0.364%
C#CCOCCCC(=O)O -1.25% [at 11.4 µM]
CCOC(=O)N1CCN(CC(=O)c2ccc3c(c2)CCN3)CC1 -27.8%
CC(C)NC(=O)N1CC[C@@]2(CCCN(S(=O)(=O)c3ccccc3)C2)C1 -2.4%
COc1ccc(/C=N\NC(=O)C2C(=O)NCC2c2ccccc2)cc1O (centres undefined) -28.2%
COc1ccc(C(C(=O)NC2CCCCC2)N(C(=O)c2sc(C)nc2C)c2ccc(OC)cc2)cc1 (centres undefined) -11%
Cc1ccc(S(=O)(=O)Nc2nc(C)c(NC(=O)Nc3ccc(Cl)cc3Cl)s2)cc1 -25.6%
C[N+]1(NCC[N@@+]2(C)CCc3ccccc3C2)CCCCC1 -12.7% [at 11.4 µM]
O=C(CCCCCn1c(=S)[nH]c2cc3c(cc2c1=O)OCO3)N1CCN(C2CCCCC2)CC1 -22.2%
CS(=O)(=O)N1CCC[C@@]2(CCN(C(=O)Nc3cccc(C#N)c3)C2)C1 -14.8%
COc1ccccc1CN1CCCC2(CCNCC2)C1 9.9%
O=C(OC1CCN(c2ncc(C(F)(F)F)cc2Cl)CC1)c1cccc(C(F)(F)F)c1 -26.7%
CC1(C)[C@@H]2CC[C@]1(CC(=O)O)[C@H](Cl)C2 -14.2% [at 11.4 µM]
CN1CCN(CCCN)CC1 -19.9% [at 11.4 µM]
COCCNC(=O)CSc1ncnc2sccc12 -12.2%
Cc1cc(C)cc(C(=N)c2ccccc2Cc2cccc3ccccc23)c1 -5.4% [at 2.29 µM]
CCc1ccc(OCCCC(=O)Nc2ccc(N3CCCCC3)cc2)cc1 -6.6%
O=C(c1ccco1)N1CCN(C(=O)c2nn3cccnc3c2Cl)CC1 12.2%
O=C(NN1C(=O)c2ccccc2C1=O)C1CCCCC1 6.68%
CCN1CCN(C(=O)CCc2nc3ccccc3c(=O)[nH]2)CC1 -11.1%
Cc1nn(CC(=O)NCCN2CCOCC2)c(C)c1[N+](=O)[O-] 8.46%
NS(=O)(=O)c1cc(C(=O)O)c(O)c2ccccc12 -19.2% [at 11.4 µM]
CC(C)[C@H](NC(=O)OCc1ccccc1)C(=O)N[C@H](C=O)Cc1ccccc1 (Cbz-Val-Phe-aldehyde) -20.6%
COc1ccc(S(N)(=O)=O)cc1C(=O)NCCCN1CCN(c2cccc(Cl)c2)CC1 -15%
O=c1cc(CF)[nH]c(=S)[nH]1 -23.3% [at 11.4 µM]
Cc1ccc(CS(=O)(=O)CCC(=O)NCCCN2CCCC2)cc1 -13.9%
N[C@@H](C(=O)O)c1ccc(C(=O)O)cc1 3.94%
O=C(O)c1ccc(NS(=O)(=O)Cc2ccccc2)cc1 -12.1% [at 11.4 µM]
CCOC(=O)CCN1C(=O)[C@H]2[C@H]3[C@H](O)[C@H](O)C/C(=N/OC/C=C(\C)CCC=C(C)C)[C@@H]3CC[C@@H]2C1=O -2.33% [at 11.4 µM]
CCN1C(=O)[C@H]2[C@H]3[C@H](O)[C@H](O)C/C(=N/O[C@@H]4O[C@@H](COC(C)=O)[C@@H](OC(C)=O)[C@@H](OC(C)=O)[C@H]4OC(C)=O)[C@H]3CC[C@@H]2C1=O -5.44% [at 11.4 µM]
CC(=O)OC[C@@H]1O[C@H](C/C=N\OCC[C@H]2C=C[C@H](OC(C)=O)[C@@H](COC(C)=O)O2)C=C[C@@H]1OC(C)=O -12.9% [at 11.4 µM]
CC(=O)NCCc1ccc(O)c(O)c1 -2.4%
O=C(NC(NCc1ccccc1)C(Cl)(Cl)Cl)c1cccnc1 (centres undefined) -6.61%
C/C(CCN1CCc2nc(-c3ccccc3)c(-c3ccccc3)cc2C1)=N\O[C@@H](C)CN1CCCCc2nc(C)c(C)cc21 -10.7% [at 11.4 µM]
COCCNc1ncnc2ccc(-c3ccc(C(=O)N(C)C)cc3)cc12 -19.4%
CCN(CC)C(=O)c1sc2[nH]c(=S)n(-c3ccccc3)c(=O)c2c1C 11.3%
Clc1ccccc1C(Nc1cnccn1)Nc1cnccn1 -18% [at 2.29 µM]
CC(C)CO/N=C1/[C@H]2O[C@@H]2[C@@H](O)[C@H]2[C@H]1CCn1c(=O)n(-c3ccccc3)c(=O)n12 -6.37% [at 11.4 µM]
Cc1ccc(S(=O)(=O)/C(C#N)=C/c2c(N3CC(C)OC(C)C3)nc3ccccn3c2=O)cc1 (centres undefined) -4.89%
Nc1nc2c(nc(Br)n2[C@@H]2O[C@H]3COP(=O)(O)O[C@@H]3[C@H]2O)c(=O)[nH]1 1.91%
CC(=O)N1CCC2(CCCN(Cc3ccccc3)C2)CC1 9.1%

AC50, active:
Fc1ccccc1NC(=S)NCCc1ccccc1 5.62 µM
Cc1cccc(CNc2ncncc2-c2cccc(C#N)c2)c1 2.51 µM
COc1ccc(S(=O)(=O)N2CC3CCCN3c3ccc(C(F)(F)F)cc32)cc1 (centres undefined) 12.6 µM
CN1CCN(c2nc(-c3cccc(C#N)c3)nc3ccccc23)CC1 1.58 µM
COc1cccc(-c2ccc3ncnc(NCc4cccs4)c3c2)c1 0.501 µM
Clc1ccc(C=Nc2ccc3c(c2)Cc2ccccc2-3)c(Cl)c1 0.794 µM
CCC(C)(C)N=C(NC#N)Nc1cccnc1 12.6 µM
C=CCNc1nc(Cl)nc(Nc2ccc(OC)cc2)n1 2.51 µM
COc1ccc(/C=N/n2c(-c3cccs3)n[nH]c2=S)cc1 0.631 µM
Cn1cc(-c2nc3cnc(N4CCNCC4)nc3n(-c3ccccc3)c2=O)c2ccccc21 15.8 µM
COC(=O)[C@@H]1C[C@H]1[C@@H](NC(=O)c1ccccc1)c1ccccc1 5.01 µM
CCN(CC)S(=O)(=O)c1ccc(OC)c(NC(=O)CSc2ccccc2)c1 15.8 µM
CSc1ccc(NC(=O)NCCN2CCc3ccccc3C2)cc1 14.1 µM
Cc1ccc(CNC(=O)C2CC(c3ccccc3[N+](=O)[O-])=NO2)o1 (centres undefined) 6.31 µM
CN(C)S(=O)(=O)c1ccc2c(c1)/C(=C/c1cc3c([nH]1)CCCC3)C(=O)N2 0.316 µM
O=C1C(Cl)=C(Nc2ccc(S(=O)(=O)Nc3ccccn3)cc2)C(=O)c2ccccc21 3.16 µM
COc1cc(OC)c2c(c1)C(=O)c1cc(OC)cc(OC)c1C2=O 2 µM
CC(C)(C)C(=O)OCc1cn(-c2ccc(Cl)cc2)nn1 0.708 µM
Cc1ccc(C(=O)Nc2cc(Cl)ccc2OC(=O)c2ccc(C)cc2)cc1 10 µM
CCOC(=O)c1cc2c(C(F)(F)F)cc(-c3ccccc3)nc2o1 3.55 µM
Cn1ncc(Cl)c1C(=O)Nc1cccnc1 3.55 µM
COc1c2c(nc3ccccc13)O[C@H]([C@@](C)(O)CO)C2 12.6 µM
FC(F)(F)c1ccccc1-c1nccc(N2CCNCC2)n1 10 µM
COc1cnc(-c2ccccn2)nc1Oc1ccc(Cl)c2ccccc12 5.62 µM
O=C(c1ccc(Cl)c(Cl)c1)c1cc(-c2ccccn2)c(N2CCOCC2)s1 11.2 µM
CN=c1nc(-c2ccccc2)n(-c2ccccc2)s1 5.01 µM
Cc1cccc(N=C2NN=C(c3ccc4c(c3)OCCO4)CS2)c1 14.1 µM
O=C(c1ccco1)N1CCC2(CC1)CCN(c1cccc(-c3ccccc3)c1)CC2 15.8 µM
Cc1sc(NC(=O)C2CCCCC2)c(C#N)c1-c1ccccc1 5.01 µM
Cc1cc(C)c(C#N)c(OCC(=O)c2ccc(Br)cc2)n1 1.26 µM
Cc1cnc(CNc2nc(-c3ccccc3C(F)(F)F)nc3ccccc23)cn1 12.6 µM
C/C(=N\NC(=O)c1ccc(Cl)cc1)c1ccc(Br)s1 1.26 µM
N#C/C(=C(/O)CN1CCCCC1)c1nc(-c2ccc(Cl)cc2)cs1 6.31 µM
Cc1noc2ncnc(Oc3ccc4ccccc4c3)c12 8.91 µM
CSc1nnc(-c2sccc2OCc2ccccc2)n1C 7.08 µM
N#C/C(=C\c1ccc(O)c(O)c1)C(=O)NCCc1ccccc1 10 µM
CNc1ccnc(-c2ccccc2C(F)(F)F)n1 12.6 µM
Nc1nc(SC/C=C\c2ccccc2)c2[nH]cnc2n1 5.01 µM
Clc1ccccc1CSc1nnc(-c2ccncc2)o1 0.794 µM
Cc1cc(C(=O)c2cnc(/N=C/N(C)C)s2)cc(C)c1O 12.6 µM

AC50, inactive:
CCOC(=O)c1c(C)nc2sc3c(=O)n(-c4ccc(C(C)=O)cc4)nnc3c2c1-c1ccc(Cl)cc1
